# Screens: PubChem BioAssay, National Center for Advancing Translational Sciences (NCATS)
# An excerpt weighted towards active compounds, which were near 5.5% of everything screened.
# Coupling enz = qHTS Assay for Inhibitors of Fructose-1,6-bisphosphate Aldolase from Giardia Lamblia: Coupling assay counterscreen. activity change, negative = inhibition, % at 58.2 µM, hits read low. coupling enzyme system counterscreen, AmpLite Red fluorescence. hit rate 0.67% among 290,000; in the data active means activity change below about -30%
#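 Activity here indicates interference with the coupling reaction, not aldolase inhibition. Compounds at 57.5 uM final met coupling enzymes for 10 min at RT; substrate and AmpLite Red detection followed, with a 525/598 nm fluorescence read after 20 min.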
# Sfp PPTase inh = qHTS Assay for Inhibitors of Bacillus subtilis Sfp phosphopantetheinyl transferase (PPTase) | 4'-phosphopantetheinyl transferase ffp (Bacillus subtilis), Q9F4F7 | Biochemical Sfp PPTase activity, qHTS | Potency, µM, without a hit: largest response in the series, negative = inhibition, actives largely listed as inhibitors | hit rate 3.5% among 310,000;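 further: the enzyme is Sfp with the accession as filed and its product quenches rhodamine fluorescence; potency means the concentration at half of the fitted maximal effect; 0% = enzyme reaction without inhibitor and -100% = no enzyme wells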
#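 Step 1, compound plus 15 nM Sfp-PPTase, 15 min, room temperature. Step 2, add rhodamine-CoA (5 uM) and BHQ-2-YbbR (12.5 uM). Step 3, read 525/598 nm fluorescence at 0 and 30 min.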
# ELG1 repair inh = qHTS screen for small molecules that inhibit ELG1-dependent DNA repair in human embryonic kidney (HEK293T) cells expressing luciferase-tagged ELG1; HEK293T ELG1-luciferase reporter, luminescence, 16 h; DNA damage induced by 5-fluorouridine; AID 504467, 2011; Potency, µM (titrated, usually from 46.1 µM), for the others: at the highest dose activity change, negative = inhibition, hits mostly inhibitors; hit rate 2.3% among 330,000; further: potency means the concentration at half of the fitted maximal effect; nearly all actives have a fitted effect of over 55% in size
#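 Luminescence from the luciferase reporter, measured 30 min after ONE-Glo reagent at room temperature, was the read-out. Beforehand, 2,000 cells per well were exposed for 16 hr at 37 °C to 5-fluorouridine together with compound or vehicle.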
# Giardia killer = Small Molecules that selectively kill Giardia lamblia: qHTS; Giardia lamblia trophozoite viability; activity change, % at 7.66 µM, hits read low; hit rate 0.15% among 340,000; AID 540267, 2011; in the data active means activity change below about -80%; inconclusive means between about -30% and that limit;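 further: parasites exposed to compound for two days anaerobically before the ATP read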
#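 Luminescent ATP signal served as the viability read-out, measured 15-30 min after adding ATP detection reagent to trophozoites that had been incubated with compounds for 48 hrs at 37 deg C anaerobically at 100 cells/well.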
# * hit, by the source's call; ? = inconclusive; / = not tested or not shown. Unless noted, the call rests on the fitted dose curve; in most records, active means well fitted curve in the direction sought with a large enough effect; inconclusive means small, poorly fitted or top-dose-only effect, or another doubt; inactive means no such curve, though single readings can be large; an effect the other way counts as inactive or inconclusive. Unless noted, on the % scale 0 is the no-effect control and ±100 the full control effect.
SMILES,Coupling enz,Sfp PPTase inh,ELG1 repair inh,Giardia killer
COc1ccc(N=C/C=C2\C=C(c3ccccc3)OC(C)(C)O2)cc1,-3,79µM*,?,17
COc1cccc(-c2cc3c(-n4cccc4)ncnc3o2)c1,-2,22µM*,8%,-26
CCc1nc2ccccc2c(=O)n1/N=C/c1ccc(OC)cc1,/,/,/,16
Cc1ccc(S(=O)(=O)N2CCOCC2)cc1NC(=O)CSc1ncccn1,/,/,23%,-20
Cc1ccc(C)c(S(=O)(=O)C(C#N)c2nc3ccccc3nc2N2CCCC2)c1 (stereo not given),-36*,45µM*,-10%,-4
O=Nc1c(O)[nH]c2c(Cl)c(Cl)ccc12,-1,-17%,/,/
Cc1nn(Cc2cccc(C(=O)Nc3ccn(Cc4ccccc4F)n3)c2)c(C)c1[N+](=O)[O-],2,22µM*,?,9
COc1cc(OC)c(C2CC(=O)N3CN(C)CSC3=C2C#N)cc1OC (stereo not given),-10,3.5µM*,4%,-11
COc1cccc2c1CCCC2CCCN1CCN(C2CCCCC2)CC1 (stereo not given),-1,2%,/,/
CN(C)c1ncc2nc(-c3ccc(F)cc3)c(=O)n(-c3ccccc3)c2n1,4,28%,/,/
Cc1cc2cc(CN(Cc3ccco3)S(=O)(=O)c3c(C)ccc4nsnc34)c(=O)[nH]c2cc1C,2,50µM*,?,6
COc1ccc(CN(CC2CCC(C(=O)O)CC2)C(=S)Nc2cc(Cl)ccc2OC)cc1 (stereo not given),1,40µM*,-30%,-9
C/C(=N\NC(=O)C1(C)CC1(Br)Br)c1cccc(NC(=O)c2ccc(C)o2)c1 (stereo not given),/,-1%,7.3µM*,4
CCc1cc(=O)oc2cc(C)cc(OCC(=O)NC(Cc3c[nH]c4ccc(O)cc34)C(=O)O)c12 (stereo not given),1,9%,6%,10
Oc1ccc(Br)cc1/C=N/n1c(-c2ccccc2)n[nH]c1=S,2,56µM*,-4%,12
CC1=C(C)CS(=O)N(S(=O)(=O)c2ccc(Cl)cc2)C1 (stereo not given),1,3.5µM*,25%,-3
CCOc1ccc(C(C)=O)cc1N1C(=O)C2C3C=CC(O3)C2C1=O (stereo not given),3,7.9µM*,?,-7
CC(=O)Oc1ccc(N2C(=O)CCC2=O)cc1,-1,8%,1%,-5
COc1ccccc1-c1nccc(NCc2cccc(C)c2)n1,0,-3%,/,/
CCOc1ccccc1NC(=O)CN1C(=O)NC(Cc2c[nH]c3ccccc23)C1=O (stereo not given),/,/,1%,9
O=c1cc(-c2cccc(O)c2O)oc2ccccc12,-14,79µM*,/,/
CCc1ccc(Nc2n[n+](C)c(-c3ccncc3)s2)cc1,0,79µM*,29%,0
Cc1onc(-c2c(F)cccc2Cl)c1C(=O)OCC(=O)c1c[nH]c2ccccc12,-4,10%,23µM*,35
CCC(C)Nc1nc(N)c([N+](=O)[O-])c(N2CCCCCC2)n1 (stereo not given),5,-2%,-11%,-9
CCCN(CC(=O)Nc1ccc(F)c(F)c1F)C(=O)c1cc([N+](=O)[O-])ccc1N1CCOCC1,/,/,-9%,12
SMILES,Coupling enz,Sfp PPTase inh,ELG1 repair inh,Giardia killer
Cc1noc(C)c1-c1ccc2ncnc(NCc3ccc(Br)cc3)c2c1,0,4%,/,/
CC1(C)Cc2c(sc3c2c(=N)n(Cc2ccco2)c(=O)n3CC(=O)Nc2ccccc2)CO1,1,-9%,9.2µM*,-17
O=C(Nc1ccccc1)N(c1ccccc1)C1C=CS(=O)(=O)C1 (stereo not given),4,6%,8%,-7
Cc1ccc(C(C)C)c(OCc2nn(CC(=O)c3ccc(Cl)cc3)c3[n+]2CCCCC3)c1,0,32µM*,?,-8
CC(C)(C)OC(=O)C[C@H]1C/C=C\C[C@H](CC(=O)N[C@H](CO)Cc2ccccc2)C(=O)N2CCC[C@H]2COC1=O,/,/,-7%,6
CCc1nc(NCC(C)C)c(C#N)c2c1COC(C)(C)C2,3,8%,3%,12
Cc1onc(-c2ccccc2Cl)c1C(=O)Nc1ccccc1C(N)=O,2,11%,?,-20
COc1ccc(OC)c(NC(=O)c2cn(C)c(=O)c3cc(OC)c(OC)cc23)c1,-30,21%,21µM*,-2
CC(=O)C1=C(S(=O)(=O)c2ccc(C)cc2)CS(=O)(=O)C1,4,5.6µM*,-17%,-6
COc1ccccc1N1CCN(C(=O)CSc2nnc3c4ccccc4nc(Cc4ccccc4)n23)CC1,3,4%,9.2µM*,/
COC(=O)[C@H](Cc1ccccc1)NC(=O)[C@H]1C[C@@H]1[C@H](NC(=O)OCc1ccccc1)c1ccccc1,4,-24%,/,/
CN(C)c1ccc(-c2cc(-n3ccnc3)ncn2)cc1,-12,50µM*,/,/
COc1ccc(-c2cc(C(F)F)n3ncc(C(=O)Nc4c(C)n(C)n(-c5ccccc5)c4=O)c3n2)cc1,-1,27%,?,-10
CCOc1ccc(C(=S)N2CCCC2)cc1OCC,-1,56µM*,4%,7
CC[C@@]1(C(=O)OC)N[C@H](CN(C)C(=O)Nc2ccc(C(F)(F)F)cc2)[C@@H]2C(=O)N(C)C(=O)[C@@H]21,/,/,1%,2
Cc1cc(C)n2c(Br)c(CSc3nc4ccccc4o3)nc2n1,0,50µM*,?,-4
Cc1noc(C)c1COc1ccc(C(=O)NCC(c2c(F)cccc2Cl)N(C)C)cc1 (stereo not given),/,/,?,-12
Cc1cc(O)cc(C)c1Cl,-4,21%,/,13
Cc1cc(C)c(NC(=O)COC(=O)c2nc3nccc(C)n3n2)c(Cl)c1,/,/,18%,4
COC(=O)COc1ccc2c(c1)O/C(=C\c1ccco1)C2=O,0,56µM*,8%,-6
CC(=O)C1=C(O)C(=O)N(C)C1c1ccccc1[N+](=O)[O-] (stereo not given),-13,71µM*,-1%,-20
CSCCC(NS(=O)(=O)c1ccc(C)cc1)C(=O)NC1CCCCCC1 (stereo not given),/,/,3%,9
Cc1cnc(C(=O)NC(Cc2ccccc2)c2ccccc2)cn1 (stereo not given),1,9%,28%,-4
Cc1cc(C(=O)NC(C)CCc2ccccc2)ccc1[N+](=O)[O-] (stereo not given),1,11%,?,4
COc1cc2c(cc1OC)-c1cc3ccc4c(c3c[n+]1CC2)OCO4,-44*,-7%,-26%,-4
CC(C)(C)c1ccc(COn2c(=O)c(-c3ccco3)[n+]([O-])c3ccccc32)cc1,-13,56µM*,4%,-2
Cc1ccc(C(CC(=O)O)NC(=O)CN2C(=O)c3ccccc3C2=O)cc1 (stereo not given),-2,6%,-2%,-29
